Hit rate of the full screen: of about 5,500 compounds, about 2,000 (36%) were called active. Roughly 18% stayed inconclusive and do not appear here. Cut-off read from the data, not from the text of the source: active = normalized growth mostly below about 0.91 (no sharp cut-off); inconclusive = no clear call, values can overlap the other calls; inactive = mostly above about 0.92. The list shows a part of the results.
Assay: chemical genetic growth profiling, strain panel (AID 1159580);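 note: tested at 20 µM; growth read once vehicle control cultures reached saturation at 30 °C; 1 = growth at the plate median or of vehicle wells; lower values mean less growth of the strain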
Details: growth OD

Measured: normalized growth

COC1=C(OC)C(=O)C(C/C=C(\C)CC/C=C(\C)CC/C=C(\C)CC/C=C(/C)CC/C=C(\C)CC/C=C(\C)CC/C=C(\C)CC/C=C(\C)CC/C=C(\C)CCC=C(C)C)=C(C)C1=O
inactive: S. cerevisiae deletion strains, locus YJR043C, strain POL32, active compounds read low 1.03 | S. cerevisiae deletion strains, locus YJR066W, strain TOR1, active compounds read low 0.982 | S. cerevisiae deletion strains, locus YKL009W, strain mrt4, active compounds read low 1.07 | S. cerevisiae deletion strains, locus YKL068W, active compounds read low 0.99 | S. cerevisiae deletion strains, locus YKL085W, strain MDH1 (second series), active compounds read low 1 | S. cerevisiae deletion strains, locus YKL085W, strain MDH1, active compounds read low 1 | S. cerevisiae deletion strains, locus YKL160W, strain elf1, active compounds read low 0.988 | S. cerevisiae deletion strains, locus YKR001C, strain vps1, active compounds read low 0.999 | S. cerevisiae deletion strains, locus YKR026C, strain gcn3, active compounds read low 0.986 | S. cerevisiae deletion strains, locus YKR091W, strain srl3, active compounds read low 0.98 | S. cerevisiae deletion strains, locus YLL001W, strain dnm1, active compounds read low 0.974 | S. cerevisiae deletion strains, locus YLL026W, active compounds read low 1 | S. cerevisiae deletion strains, locus YLL041C, strain sdh2, active compounds read low 0.973 | S. cerevisiae deletion strains, locus YLR027C, strain aat2, active compounds read low 0.988 | S. cerevisiae deletion strains, locus YLR039C, strain RIC1, active compounds read low 1.04 | S. cerevisiae deletion strains, locus YLR058C, strain SHM2, active compounds read low 0.985 | S. cerevisiae deletion strains, locus YLR102C, strain apc9, active compounds read low 0.994 | S. cerevisiae deletion strains, locus YLR113W, strain HOG1, active compounds read low 0.986 | S. cerevisiae deletion strains, locus YLR221C, strain rsa3, active compounds read low 0.97 | S. cerevisiae deletion strains, locus YLR258W, strain gsy2, active compounds read low 0.982 | S. cerevisiae deletion strains, locus YLR262C, strain YPT6 (second series), active compounds read low 0.942 | S. cerevisiae deletion strains, locus YLR262C, strain YPT6, active compounds read low 0.972 | S. cerevisiae deletion strains, locus YLR268W, strain sec22, active compounds read low 1.03 | S. cerevisiae deletion strains, locus YLR320W, strain mms22, active compounds read low 0.991 | S. cerevisiae deletion strains, locus YLR330W, strain CHS5, active compounds read low 1.01 | S. cerevisiae deletion strains, locus YLR342W, strain FKS1 (second series), active compounds read low 1.1 | S. cerevisiae deletion strains, locus YLR342W, strain FKS1, active compounds read low 0.96 | S. cerevisiae deletion strains, locus YLR357W, strain rsc2, active compounds read low 0.987 | S. cerevisiae deletion strains, locus YLR370C, strain arc18, active compounds read low 0.953 | S. cerevisiae deletion strains, locus YLR371W, strain rom2, active compounds read low 0.99 | S. cerevisiae deletion strains, locus YLR384C, strain iki3, active compounds read low 0.988 | S. cerevisiae deletion strains, locus YLR418C, strain cdc73, active compounds read low 0.997 | S. cerevisiae deletion strains, locus YML016C, strain PPZ1, active compounds read low 1.01 | S. cerevisiae deletion strains, locus YML032C, strain rad52, active compounds read low 0.971 | S. cerevisiae deletion strains, locus YML120C, strain ndi1, active compounds read low 0.985 | S. cerevisiae deletion strains, locus YML124C, strain tub3, active compounds read low 0.99 | S. cerevisiae deletion strains, locus YMR058W, strain fet3, active compounds read low 0.977 | S. cerevisiae deletion strains, locus YMR078C, strain ctf18, active compounds read low 0.992 | S. cerevisiae deletion strains, locus YMR125W, strain sto1, active compounds read low 0.972 | S. cerevisiae deletion strains, locus YMR129W, active compounds read low 0.974 | S. cerevisiae deletion strains, locus YMR205C, strain PFK2, active compounds read low 1.01 | S. cerevisiae deletion strains, locus YMR223W, strain ubp8, active compounds read low 1.01 | S. cerevisiae deletion strains, locus YMR231W, strain pep5, active compounds read low 0.981 | S. cerevisiae deletion strains, locus YMR307W, strain GAS1, active compounds read low 1.13 | S. cerevisiae deletion strains, locus YNL067W, strain RPL9B, active compounds read low 0.995 | S. cerevisiae deletion strains, locus YNL071W, strain lat1, active compounds read low 0.965 | S. cerevisiae deletion strains, locus YNL183C, strain NPR1, active compounds read low 0.982 | S. cerevisiae deletion strains, locus YNL209W, strain ssb2, active compounds read low 0.971 | S. cerevisiae deletion strains, locus YNL233W, strain BNI4, active compounds read low 1 | S. cerevisiae deletion strains, locus YNL248C, strain rpa49, active compounds read low 0.974 | S. cerevisiae deletion strains, locus YNL250W, strain rad50, active compounds read low 0.985 | S. cerevisiae deletion strains, locus YNL271C, strain bni1, active compounds read low 1.02 | S. cerevisiae deletion strains, locus YNL298W, strain CLA4, active compounds read low 0.998 | S. cerevisiae deletion strains, locus YNL307C, strain MCK1, active compounds read low 0.995 | S. cerevisiae deletion strains, locus YNL322C, strain KRE1 (second series), active compounds read low 0.958 | S. cerevisiae deletion strains, locus YNL322C, strain KRE1, active compounds read low 0.994 | S. cerevisiae deletion strains, locus YNR049C, strain mso1, active compounds read low 0.971 | S. cerevisiae deletion strains, locus YNR052C, strain pop2, active compounds read low 1 | S. cerevisiae deletion strains, locus YOL012C, strain htz1 0.872 | S. cerevisiae deletion strains, locus YOL147C, strain pex11, active compounds read low 1 | S. cerevisiae deletion strains, locus YOR001W, strain rrp6, active compounds read low 0.932 | S. cerevisiae deletion strains, locus YOR061W, strain CKA2, active compounds read low 0.981 | S. cerevisiae deletion strains, locus YOR069W, strain VPS5, active compounds read low 1.01 | S. cerevisiae deletion strains, locus YOR070C, strain gyp1, active compounds read low 0.975 | S. cerevisiae deletion strains, locus YOR080W, strain dia2, active compounds read low 0.999 | S. cerevisiae deletion strains, locus YOR083W, strain WHI5, active compounds read low 0.998 | S. cerevisiae deletion strains, locus YOR106W, strain vam3, active compounds read low 0.973 | S. cerevisiae deletion strains, locus YOR136W, strain idh2, active compounds read low 0.998 | S. cerevisiae deletion strains, locus YOR144C, strain elg1, active compounds read low 0.987 | S. cerevisiae deletion strains, locus YOR184W, strain ser1, active compounds read low 1 | S. cerevisiae deletion strains, locus YOR231W, strain MKK1, active compounds read low 1.05 | S. cerevisiae deletion strains, locus YOR265W, strain rbl2, active compounds read low 0.99 | S. cerevisiae deletion strains, locus YOR270C, strain vph1, active compounds read low 0.967 | S. cerevisiae deletion strains, locus YOR290C, strain snf2, active compounds read low 0.992 | S. cerevisiae deletion strains, locus YOR316C, strain cot1, active compounds read low 0.994 | S. cerevisiae deletion strains, locus YPL051W, strain arl3, active compounds read low 1 | S. cerevisiae deletion strains, locus YPL055C, strain LGE1, active compounds read low 1.02 | S. cerevisiae deletion strains, locus YPL078C, strain atp4, active compounds read low 0.965 | S. cerevisiae deletion strains, locus YPL106C, strain sse1, active compounds read low 0.963 | S. cerevisiae deletion strains, locus YPL240C, strain hsp82, active compounds read low 0.982 | S. cerevisiae deletion strains, locus YPL241C, strain CIN2, active compounds read low 0.996 | S. cerevisiae deletion strains, locus YPL256C, strain CLN2, active compounds read low 1.04 | S. cerevisiae deletion strains, locus YPR119W, strain clb2, active compounds read low 0.981 | S. cerevisiae deletion strains, locus YPR141C, strain kar3, active compounds read low 0.981 | S. cerevisiae deletion strains, locus YPR163C, strain tif3, active compounds read low 0.992 | S. cerevisiae deletion strains, locus YPR167C, strain met16, active compounds read low 0.982 | S. cerevisiae deletion strains, strain wtn01, active compounds read low 1.02 | S. cerevisiae strains, strain wild type, active compounds read low 1.01
